Assay results taken from PubChem BioAssay AID686978 (National Center for Advancing Translational Sciences (NCATS), 2013).
About 64,000 (15%) of roughly 420,000 compounds were called active. Not shown: some 27% with an inconclusive outcome. These entries were drawn from the full list. A number with no mark means an inactive call. Calls come from the whole dose curve; as a rule, active = well fitted inhibition curve with a large enough effect; inconclusive = small, poorly fitted or top-dose-only effect; inactive = flat fitted curve, though single readings scatter.

Test: qHTS for Inhibitors of human tyrosyl-DNA phosphodiesterase 1 (TDP1): qHTS in cells in absence of CPT; note: nearly all actives have a fitted effect of over 55% in size
Settings: DT40 Tdp1-/- hTDP1 cells, no CPT, ATP luminescence, 48 h; activity change, negative = growth inhibition: at 46.2 µM (top of the series)
Procedure, shortened: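 A cellular qHTS used chicken DT40 cells lacking endogenous Tdp1 but carrying stably transfected human TDP1. Compounds were applied without camptothecin, and cell growth kinetics were judged by ATP-dependent luminescence after ≥48 hr.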
% is set by controls: 0 for no effect and ±100 for the full control effect; potency is the fitted concentration of half-maximal effect.

Row | Structure (SMILES) | activity change, negative = growth inhibition | Potency
1 | COc1ccc(OC)c(NC(=O)Cn2c(=O)n(Cc3ccccc3)c(=O)c3ccccc32)c1 | -29.5% | –
2 | CCCCn1nnnc1NCc1cc(OC)c(OC)c(OC)c1 | -16% | –
3 | Cc1cccc(NC(=O)CCn2c(=O)oc3ccccc32)c1 | 5.57% | –
4 | COc1ccc(CNC(=O)CCCn2nc(C)c([N+](=O)[O-])c2C)cc1 | -22% | –
5 | CC(=O)NC1=NC(=O)CS1 | -2.82% | –
6 | COc1cccc(NC(=S)NCCCN2CCOCC2)c1 | -0.715% | –
7 | Cc1cccc(N2C(=O)N3[C@H](c4ccc(F)cc4)[C@@H]4C(=O)N(C5CCCCC5)C(=O)[C@@H]4[C@]3(Cc3ccccc3)C2=O)c1 | -7.34% | –
8 | CCOc1cc2[nH]c(=S)n(Cc3ccc(C(=O)NCCOC)cc3)c(=O)c2cc1OCC | -12.9% | –
9 | CCCOc1ccc(C(=O)Nc2ccc3oc(-c4cccc(Cl)c4Cl)nc3c2)cc1 | – | 7.31 µM (active)
10 | Cc1ccc(-c2cc(C(=O)N/N=C/C=C/c3ccco3)c3ccccc3n2)cc1C | – | 8.2 µM (active)
11 | Clc1ccc(-c2cc(COc3ccccc3)no2)cc1Cl | -3.75% | –
12 | Cc1ccc(C(=O)NNC2=Nc3cc([N+](=O)[O-])ccc3OC2)cc1 | -28% | –
13 | COc1cc(CC(=O)Nc2nc(-c3ccc(F)c(F)c3)cs2)cc(OC)c1OC | – | 5.8 µM (active)
14 | CCn1cc(C(=O)N2CCN(Cc3ccc4c(c3)OCO4)CC2)c2cc(OC)c(OC)cc2c1=O | -20.4% | –
15 | N#Cc1ccc(OCCN2C(=O)NC3(CCSC3)C2=O)cc1 (stereo not drawn) | -4.16% | –
16 | CC(=O)Nc1ccc(NC(=O)CCCNC(=O)c2ccc(Cl)cc2)cc1 | -6.67% | –
17 | Cn1c(N)c(C(=O)COC(=O)/C=C/c2cccc(C(F)(F)F)c2)c(=O)n(C)c1=O | -25.4% | –
18 | CC(C)c1cc(C(=O)N/N=C/c2ccoc2)c(O)c(C(C)C)c1 | 12.3% | –
19 | CCOc1ccccc1N1C(=O)CC(Sc2nccc(C)n2)C1=O (stereo not drawn) | – | 20.6 µM (active)
20 | Cc1ccc(N/C=C/C(=O)c2ccccc2)cc1C | -14% | –
21 | CCN(CCCNC(=O)CCn1c(=O)[nH]c2ccsc2c1=O)c1ccccc1 | -5.18% | –
22 | O=[N+]([O-])c1ccc(C(S(=O)(=O)Cc2ccccc2)S(=O)(=O)Cc2ccccc2)cc1 | – | 18.4 µM (active)

Row | Structure (SMILES) | activity change, negative = growth inhibition | Potency
23 | CN(CCO)C(=O)c1nc[nH]c1C(=O)N(C)Cc1ccccc1 | -22% | –
24 | CC(=O)Nc1ccc(C(=O)Nc2nc(-c3cc(C)n(Cc4ccccc4)c3C)cs2)cc1 | – | 14.6 µM (active)
25 | COc1ccc(CCNS(=O)(=O)c2cccc([N+](=O)[O-])c2)cc1 | 5.04% | –
26 | CCOc1ccc(CNC(=O)C2CCC(=O)N2C2CCCC2)cc1OC (stereo not drawn) | -16.4% | –
27 | CN(C)/C=C/C(=O)c1ccccc1F | 2.39% | –
28 | COC(c1ccccc1)c1nnc(CCC(=O)N2CCN(CCOc3ccccc3)CC2)o1 (stereo not drawn) | -28.4% | –
29 | CC(C)(O)C(=O)NN(C(=O)c1ccccc1)c1cccc(Br)c1 | 4.16% | –
30 | CC(C)Sc1nnc([C@H](Cc2ccccc2)NC(=O)OC(C)(C)C)o1 | -15.6% | –
31 | Cc1ccc2[nH]c(=O)c(CC(=O)O)c(-c3ccccc3)c2c1 | 4.17% | –
32 | CCOc1ccc(S(=O)(=O)N2CCC(C(=O)OCc3ccc(OC)cc3)CC2)cc1 | -10.8% | –
33 | COc1ccccc1-c1ccnc(-n2ncc(C(=O)NCCCN3CCOCC3)c2C)n1 | -3.07% | –
34 | O=C(NC1CC1)C1=C[C@H](c2coc3ccccc3c2=O)C[C@H](OCCCCO)O1 | -1.23% | –
35 | COc1ccc(NC(=O)NNC(=O)COc2cc(C)c(Cl)c(C)c2)c(OC)c1 | -9% | –
36 | Oc1ccc(Br)cc1/C=N/Nc1ccccn1 | – | 3.66 µM (active)
37 | O=C(Nc1nnc(-c2ccc(Cl)cc2)o1)c1ccccc1Br | – | 18.4 µM (active)
38 | O=C(O)c1ccc(OCC2CCCO2)cc1 (stereo not drawn) | 7.34% | –
39 | CCOC(=O)c1cc(NC(=O)c2cccnc2)cc(C(=O)OCC)c1 | -5.59% | –
40 | CC1=NNC(=O)C1CCC(=O)N/N=C\c1cccc(Cl)c1 (stereo not drawn) | 6.28% | –
41 | CCC1(C2CCN(Cc3cccnc3)CC2)NC(=O)N(CC2COc3ccccc3O2)C1=O (stereo not drawn) | -22.5% | –
42 | O=C(NCc1ccccn1)c1c(O)c2c([nH]c1=O)CCCC2 | -7.3% | –
43 | COc1cc2sc(C)nc2cc1C | 2.23% | –
44 | O=c1c2ccccc2nc2n1C(CSc1ccc(Cl)cc1)CN2 (stereo not drawn) | -10% | –

Row | Structure (SMILES) | activity change, negative = growth inhibition | Potency
45 | COc1ccc(NC(=O)C2CCCN(S(=O)(=O)c3c(C)[nH]c(=O)[nH]c3=O)C2)c(OC)c1 (stereo not drawn) | 14.1% | –
46 | O=C(Nc1ccnc(-c2ccncc2)n1)c1cccs1 | 11% | –
47 | Cc1ccc(S(=O)(=O)Nc2nc3ccccc3s2)cc1[N+](=O)[O-] | -10.3% | –
48 | CCOC(=O)NC(=O)C(=CNc1cccc(OC)c1)C(=O)NC(=O)OCC | -8.39% | –
49 | COc1ccccc1-c1noc(CSc2nc(C)cc(=O)[nH]2)n1 | -1.42% | –
50 | O=C(CN1CCN(c2ncc(C(F)(F)F)cc2Cl)CC1)Nc1ccc2c(c1)OCO2 | -4.82% | –
51 | COc1ccc(Cl)cc1NS(=O)(=O)c1cccc(C(=O)NC2CCC(O)CC2)c1 (stereo not drawn) | -6.37% | –
52 | CS/C(=C\C(=O)c1ccco1)Nc1ccccc1Cl | -29.9% | –
53 | CCCOC(=O)Nc1ccccc1C(N)=O | -26.5% | –
54 | Cn1cc(CCC(=O)NC2CC2)c2ccccc21 | -0.36% | –
55 | Cn1c(SCC(=O)N/N=C/c2ccc(O)c(O)c2)nc2ccccc21 | – | 18.4 µM (active)
56 | CC(NC(=O)CNC(=O)Cc1cccc2ccccc12)c1ccc(S(N)(=O)=O)cc1 (stereo not drawn) | 15.6% | –
57 | COc1ccc(C)cc1N(C)C(=O)c1coc(=O)c2ccccc12 | -19.8% | –
58 | COC(=O)Cn1cc(/C=C/[N+](=O)[O-])c2ccccc21 | – | 14.6 µM (active)
59 | O=C1CC(Sc2ncn[nH]2)C(=O)N1c1ccccc1 (stereo not drawn) | – | 11.6 µM (active)
60 | CC1CCN(C(=O)CCc2nnc3ccc(NCc4ccco4)nn23)CC1 | -6.36% | –
61 | CCOc1ccc(CCNC(=O)COC(=O)CCS(=O)(=O)c2ccc(C)cc2)cc1OCC | -8.89% | –
62 | CCc1ccc(CN(C)C(=O)CCc2nnc(-c3ccc(-c4ccccc4)cc3)o2)nc1 | – | 11.6 µM (active)
63 | O=C(NCC(=O)N1CCCC(C(F)(F)F)C1)c1ccccc1F (stereo not drawn) | -11.8% | –
64 | CCCN1C(=O)C(NS(=O)(=O)c2ccc(N)cc2)(C(F)(F)F)C(C(=O)OC)=C1C (stereo not drawn) | 0.164% | –
65 | CN(C)/C=C(/C(=O)c1ccccc1)S(=O)(=O)c1ccc(Cl)cc1 | -0.434% | –
66 | CC(C)(C)C(=O)c1c(N)[nH]c(C(=O)c2ccccc2)c1-c1ccc(F)cc1 | -27% | –

Row | Structure (SMILES) | activity change, negative = growth inhibition | Potency
67 | Cc1ccc(C(=O)NCC(=O)NC2CC2)cc1 | 4.14% | –
68 | CN(C)C(=O)[C@@H]1C[C@@H](Sc2nc3ccccc3[nH]2)CN1Cc1ccc(Cl)cc1 | -22.1% | –
69 | O=C(OC(C(=O)NC1CCCC1)c1ccc(F)cc1)c1ccno1 (stereo not drawn) | -10.5% | –
70 | Nc1nc(CSc2nnnn2-c2ccccc2)nc(Nc2ccccc2)n1 | -11.6% | –
71 | CCN(CC)Cc1nc2sc(C)c(C)c2c(=O)[nH]1 | 15.3% | –
72 | CO[C@H]1[C@@H]2C=CO[C@@H](O[C@H]3O[C@@H](CO)[C@H](O)[C@@H](O)[C@@H]3O)[C@@H]2[C@@]2(CO)O[C@@H]12 | -8.69% | –
73 | O=C(CSc1nnnn1C1CCCC1)N1CCCCC1 | -4.85% | –
74 | Cc1csc(NC(=S)Nc2cccc(Cl)c2)n1 | – | 4.61 µM (active)
75 | C/C(CC(=O)NC(C)c1ccccc1)=N\NC(N)=S (stereo not drawn) | 2.8% | –
76 | Cc1cc(/C=C2/C(=N)N3C(=NC2=O)SN=C3S(C)(=O)=O)c(C)n1-c1ccccc1 | -18.8% | –
77 | Cc1ccc(-c2cc(N)on2)cc1 | -6.95% | –
78 | NC(=O)c1oc2ccccc2c1NC(=O)Cc1ccccc1 | -18.1% | –
79 | COC(=O)c1ccc(Nc2ncnc3sccc23)cc1 | -1.98% | –
80 | O=C(O)CN1c2cccc3cccc(c23)S1(=O)=O | -23.5% | –
81 | O=C(NCc1ccco1)c1nc(-c2ccccc2)n(-c2ccccc2)n1 | -18.6% | –
82 | O=C(Nc1ccc(Cl)cn1)c1ccc2c(c1)OCCO2 | – | 18.4 µM (active)
83 | O=C(CCN1C(=O)[C@@H]2Cc3ccccc3CN2C1=O)NCCc1ccccc1 | -4.81% | –
84 | O=C(CCNS(=O)(=O)c1ccccc1)NCCCc1ccccc1 | 15.1% | –
85 | CSC1=NN(c2ccccc2)CN(c2ccccc2)N1C | -24.6% | –
86 | CCC1CCc2c(sc(NC(C)=O)c2C#N)C1 (stereo not drawn) | -4.74% | –
87 | CCOC(=O)c1cc2n(c1C)-c1ccccc1C2=O | -5.29% | –
88 | Cc1ccc(C)c2sc(NC(=O)c3ccc(S(=O)(=O)N4CCCC4)cc3)nc12 | – | 29.1 µM (active)

Row | Structure (SMILES) | activity change, negative = growth inhibition | Potency
89 | Cc1ccc(CNC(=O)CCS(=O)(=O)c2ccc3c(c2)CC(C)N3C(=O)C2CC2)o1 (stereo not drawn) | – | 25.9 µM (active)
90 | COC(=O)CCNc1ccc2c(c1)OCCO2 | -12.9% | –
91 | COc1ccc(C2(Nc3cccc(F)c3)C(=O)c3ccccc3C2=O)cc1 | 5.13% | –
92 | CN1CCN(S(=O)(=O)c2ccc(NC(=S)NC(=O)C3CC3)cc2)CC1 | -7.98% | –
93 | COc1ccc(C(C(=O)NCc2ccccc2)N(Cc2cccs2)C(=O)c2cnccn2)cc1 (stereo not drawn) | – | 16.4 µM (active)
94 | CCCCN1C(=O)C(CC(=O)NCc2cccs2)CC(C(=O)N2CCOCC2)=C1C (stereo not drawn) | -0.267% | –
95 | CCOC(=O)c1cc2c(n(-c3ccc(C)cc3)c1=O)CCCC2=O | -13.6% | –
96 | Cc1cc(C)c(C#N)c(SCC(=O)NN2CC(=O)N(c3ccccc3F)CC2=O)n1 | -21.5% | –
97 | NC(=NC(=O)c1ccccc1)C1=C(O)CCC1=O | 10% | –
98 | CCn1ccnc1CNC(=O)CC1C(=O)NCCN1Cc1ccc(F)cc1Cl (stereo not drawn) | 1.09% | –
99 | CCN1CCN(C(=O)Cn2nc(C)n3c(cc4c(OC)cccc43)c2=O)CC1 | – | inactive
100 | COc1ccc(-c2onc(C)c2-c2ccc3c(c2)OCCO3)c(O)c1 | – | 18.4 µM (active)
101 | O=S1(=O)CSCS(=O)(=O)C1 | -12.9% | –
102 | CCCc1nnc(NC(=O)CCC(=O)N2CCN(S(=O)(=O)c3ccc(OC)cc3)CC2)s1 | -9.79% | –
103 | O=C(CNS(=O)(=O)c1ccccc1)N1CCN(C(=O)c2ccco2)CC1 | 1.35% | –
104 | CCC(=O)Nc1ccc2nc(SCC(=O)N3CCc4ccccc43)sc2c1 | – | 10.3 µM (active)
105 | CCC(=O)Nc1ccccc1-c1nc2ccccc2n(CC(=O)Nc2ccc(C)c(C)c2)c1=O | -29% | –
106 | CC(=O)N1CCCc2cc(S(=O)(=O)Nc3ccc(Cl)cc3F)ccc21 | – | 23.1 µM (active)
107 | COc1ccc(C(=O)NC2CC2)cc1OC1CCN(C/C=C/c2ccccc2)CC1 | – | 23.1 µM (active)
108 | COc1ccccc1N1CC(C(=O)NCCN2C(=O)S/C(=C\c3cccnc3)C2=O)CC1=O (stereo not drawn) | -19.7% | –
